Measured values published in PubChem BioAssay (Tox21).
Results filed as inconclusive are left out. Where a call stands in place of a potency, no number is given. Calls of active or inactive are those of the source. Unless noted, the call rests on the fitted dose curve; in most records, active means well fitted curve in the direction sought with a large enough effect in the repeat runs; inconclusive means weak or mixed curves; inactive means no such curve, though single readings can be large; an effect the other way counts as inactive or inconclusive.

Assays:
[1] = qHTS assay for small molecules that induce genotoxicity in human embryonic kidney cells expressing luciferase-tagged ATAD5 (AID 651632); further: nearly all actives have a fitted effect of over 15% in size; further: potency means the concentration at half of the fitted maximal effect
In short: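 Cells were seeded at 2,000 per well, dosed with compound, and incubated 16 hr at 37C in 5% CO2. Luciferase activity was then quantified after a 30 min room-temperature incubation with Amplite.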

[2] = qHTS assay for small molecule agonists of the p53 signaling pathway - cell viability (AID 651633; calls by dose curve;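 further: p53RE-bla HCT reporter cells with a stable beta-lactamase p53 reporter; series mostly up to about 83 µM; nearly all actives have a fitted effect of over 30% in size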)
In short: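 p53RE-bla cells, seeded at 4,000 per well and rested 5 h at 37 C/5% CO2, received compounds in DMSO for 16 h at 37 C. CellTiter-Glo was then added, and luminescence was read after 30 min at room temperature to gauge cytotoxicity.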

[3] = qHTS assay for small molecules that induce genotoxicity in human embryonic kidney cells expressing luciferase-tagged ATAD5 - cell viability (AID 651634; calls by dose curve; further: nearly all actives have a fitted effect of over 25% in size; further: potency means the concentration at half of the fitted maximal effect)
In short: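 Cells (HEK293T, luciferase-tagged ATAD5) are seeded at 2,000 per well, dosed with compound or DMSO vehicle, and incubated 15.5 hr at 37C and 5% CO2. CellTiter-Fluor is added for 30 min before fluorescence is measured.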

[4] = qHTS assay for small molecule disruptors of the mitochondrial membrane potential - cell viability (AID 720634; calls by dose curve; further: nearly all actives have a fitted effect of over 20% in size; further: potency means the concentration at half of the fitted maximal effect)
In short: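 Cytotoxicity was measured by ATP quantitation in HepG2 wells that had first been treated with compound for 1 hr and stained with m-MPI dye; CellTiter-Glo incubation was 30 min at room temperature.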

[5] = qHTS assay to test for compound auto fluorescence at 590 nm (red) in HepG2 cells (AID 720674)
In short: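 Compound auto-fluorescence is scored relative to Rose Bengal sodium, measured at 540/590 nm in live HepG2 cultures after 1 hr compound contact (37 C, 5% CO2).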

[6] = qHTS assay to test for compound auto fluorescence at 535 nm (green) in HepG2 cells (AID 720675)
[7] = qHTS assay to test for compound auto fluorescence at 460 nm (blue) in HEK293 cells (AID 720678)
In short: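 Blue read-out at excitation 405 nm and emission 460 nm follows overnight compound exposure of HEK293 cells at 37C in 5% CO2. Activity is given as auto fluorescence equivalency to triamterene.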

[8] = qHTS assay to test for compound auto fluorescence at 590 nm (red) in HEK293 cells (AID 720679)
In short: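 Red channel, Ex/Em 540/590nm; signal expressed as equivalency to Rose Bengal sodium. HEK293, 2,000 cells/well, 10% dialyzed FBS; 23 nL compound pinned after 4-5 hr attachment; overnight 37C/5% CO2 before reading.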

[9] = qHTS assay for small molecule disruptors of the mitochondrial membrane potential (AID 720635); further: potency means the concentration at half of the fitted maximal effect
In short: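 HepG2 cells (2,000/well) attached overnight at 37C, then took compound for 1 hr at 37C, 5% CO2. Mito-MPS dye was added for 30 min; fluorescence was read at 490/535 nm (monomers) and 540/590 nm (aggregates).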

| SMILES | Potency [1] | Potency [2] | Potency [3] | Potency [4] | outcome [5] | Potency [6] | Potency [7] | outcome [8] | Potency [9] |
| --- | --- | --- | --- | --- | --- | --- | --- | --- | --- |
| Clc1cc(Cl)c(-c2cc(Cl)c(Cl)cc2Cl)cc1Cl | inactive | inactive | inactive | inactive | inactive | inactive | inactive | inactive | – |
| CC1(C)[C@H](/C=C2\CCSC2=O)[C@@H]1C(=O)OCc1coc(Cc2ccccc2)c1 | inactive | inactive | – | 9.69 µM (active) | inactive | inactive | inactive | inactive | 21.7 µM (active) |
| Brc1ccc(Oc2ccc(Br)cc2Br)c(Br)c1 | inactive | inactive | – | inactive | inactive | inactive | inactive | inactive | 17.2 µM (active) |
| Cc1cnc2c(C(=O)O)c(Cl)ccc2c1 | inactive | inactive | inactive | inactive | – | inactive | inactive | inactive | – |
| Cc1c([N+](=O)[O-])cc2c(c1[N+](=O)[O-])C(C)(C)CC2(C)C | inactive | inactive | inactive | – | – | inactive | inactive | inactive | 30.6 µM (active) |
| Nc1ccc(N=Nc2ccccc2)cc1 | 13.7 µM (active) | inactive | 41.6 µM (active) | – | – | inactive | inactive | inactive | – |
| CCC(C)c1cccc(C(C)CC)c1O (centres undefined) | inactive | – | inactive | inactive | inactive | inactive | inactive | inactive | 13.7 µM (active) |
| Oc1cc(Cl)cc(Cl)c1 | inactive | inactive | – | – | inactive | inactive | inactive | inactive | 9.79 µM (active) |
| COP(=S)(OC)Oc1nc(Cl)c(Cl)cc1Cl | inactive | inactive | – | inactive | inactive | inactive | inactive | inactive | 48.5 µM (active) |
| Cc1ccc2cc3c(ccc4ccccc43)c3c2c1CC3 | inactive | – | inactive | – | inactive | inactive | inactive | inactive | 12.2 µM (active) |
| c1ccc(Nc2ccc(Nc3ccccc3)cc2)cc1 | inactive | – | inactive | 24.2 µM (active) | inactive | inactive | inactive | inactive | 8.6 µM (active) |
| FC(F)C(F)(F)OCC(Cn1cncn1)c1ccc(Cl)cc1Cl (centres undefined) | inactive | inactive | – | – | inactive | inactive | inactive | inactive | 48.3 µM (active) |
| Cc1ccccc1OP(=O)(Oc1ccccc1C)Oc1ccccc1C | inactive | – | inactive | 9.73 µM (active) | inactive | inactive | inactive | inactive | 17.3 µM (active) |
| O=[N+]([O-])c1cccc2cccc([N+](=O)[O-])c12 | inactive | – | inactive | – | inactive | inactive | inactive | inactive | 9.73 µM (active) |
| Brc1cccc(-c2ccccc2)c1 | inactive | inactive | – | inactive | inactive | inactive | inactive | inactive | 0.436 µM (active) |
| CNC(=O)O/N=C(\C)C(C)S(C)(=O)=O (centres undefined) | inactive | – | inactive | inactive | inactive | inactive | inactive | inactive | – |
| COP(=O)(OC)O/C(=C\Cl)c1cc(Cl)c(Cl)cc1Cl | inactive | inactive | – | inactive | inactive | inactive | inactive | inactive | – |
| CCCCN(CCCC)C(=S)[S-].CCCCN(CCCC)C(=S)[S-].[Ni+2] | inactive | – | inactive | inactive | – | inactive | inactive | inactive | – |
| CC(Cc1ccc(OCC(=O)O)cc1)NCC(O)c1csc(C(F)(F)F)n1 (centres undefined) | inactive | – | inactive | inactive | – | inactive | inactive | inactive | inactive |
| CCOP(=O)(Sc1ccccc1)Sc1ccccc1 | inactive | – | inactive | inactive | – | inactive | inactive | inactive | – |
| O=C(O)[C@H](O)[C@@H](O)C(=O)O | inactive | – | inactive | inactive | inactive | inactive | inactive | inactive | – |
| CC[C@H](C)[C@H]1O[C@]2(C=C[C@@H]1C)C[C@@H]1C[C@@H](C/C=C(\C)[C@@H](O[C@H]3C[C@H](OC)[C@@H](O[C@H]4C[C@H](OC)[C@@H](NC)[C@H](C)O4)[C@H](C)O3)[C@@H](C)/C=C/C=C3\CO[C@@H]4[C@H](O)C(C)=C[C@@H](C(=O)O1)[C@]34O)O2 | inactive | – | 17.2 µM (active) | 30.6 µM (active) | inactive | inactive | inactive | inactive | 6.86 µM (active) |
| CCCCCCC[CH2][Sn]([Cl])([Cl])[CH2]CCCCCCC | inactive | – | inactive | inactive | – | inactive | inactive | inactive | 48.5 µM (active) |
| CSC(C)(C)/C=N/O | inactive | – | inactive | inactive | – | inactive | inactive | inactive | inactive |
